Each structure is given as a SMILES string. Inconclusive results are not listed. Values without a mark were called inactive. Calls of active or inactive are those of the source. Calls come from the whole dose curve; as a rule, active = well fitted activation curve with a large enough effect; inconclusive = small, poorly fitted or top-dose-only effect; inactive = no such curve, though single readings can be large or run the other way.

This test is described as follows: Extended Characterization of HPGD Inhibitors: PGE2 Assay in LNCaP Cells. The conditions noted are these: PGE2 HTRF level, 16 h; series mostly up to 100 µM; PGE2 level, % of control (higher = increase): at the top concentration.
Consider `Cc1cc(-c2nnc3n2CCCCC3)c(C)n1-c1ccc(Cl)c(Cl)c1`, for which the Potency was 352 nM (active).
The same measure, in the same setting: to `O=C(c1ccc2c(c1)ncn2-c1cccc(C(F)(F)F)c1)N1CCCCC1` belongs 2800 nM (active); to `Cc1cccc(-n2cnc3cc(C(=O)NC4CCCCC4)ccc32)c1`, 22200 nM (active).
Regarding `COc1cccc(-n2cnc3cc(C(=O)N4CCCCC4)ccc32)c1`, the Potency is 280 nM (active).
As for `Cc1cc(-c2nnc3n2CCCCC3)c(C)n1-c1ccc(C(F)(F)F)cc1`, the Potency was 3520 nM (active).
On to `CCOC(=O)c1ccc(-n2c(C)cc(-c3nnc4n3CCCCC4)c2C)cc1`, for which the Potency is 14000 nM (active).
For `Cc1cc(-c2nnc3n2CCCCC3)c(C)n1-c1cccc(Cl)c1`, the Potency is 558 nM (active).
On to `CCOC(=O)c1ccc(-n2cnc3cc(C(=O)N4CCCCC4)ccc32)cc1`, for which the “PGE2 level, % of control (higher = increase)” value was 450%.
Take `Cc1cc(-c2nnc3n2CCCCC3)c(C)n1-c1ccc(F)cc1`: the Potency was 3520 nM (active).
Still for that read-out and setting: to `N#Cc1ccc(CSc2nc3ncc(Br)cc3[nH]2)cc1` belongs 22200 nM (active); to `Fc1ccc(CSc2nc3ncc(Br)cc3[nH]2)cc1`, 35200 nM (active).
The same measure, in the same setting: for `Cc1cccc(-n2cnc3cc(C(=O)N4CCCCCC4)ccc32)c1` the value was 1760 nM (active).
On the same count and under the same terms, to `Cc1cc(-c2nnc3n2CCCCC3)c(C)n1-c1cccc(C#N)c1` belongs 1760 nM (active).
For `Cc1cc(-c2nnc3n2CCCCC3)c(C)n1-c1ccc([N+](=O)[O-])cc1`, the Potency was 2220 nM (active).
Still for that read-out and setting: to `COc1ccc(-n2cnc3cc(C(=O)N4CCCCC4)ccc32)cc1` belongs 884 nM (active).
On the same count and under the same terms, to `CC(C)(C)n1cnc2cc(C(=O)N3CCCCC3)ccc21` belongs 884 nM (active).

(Values after PubChem BioAssay AID743172 (National Center for Advancing Translational Sciences (NCATS), 2013).)
